Only some compounds are listed: those with a hit (about 11% of all), similar ones and a draw of the others.
FLuc inh-1 – Firefly luciferase inhibition profiling of diverse chemical library using quantitative high-throughput screening; Luciferin 4-monooxygenase (Photinus pyralis), P08659; purified P. pyralis luciferase, luminescence, biochemical; 76,000 tested, 2.5% active; Potency, µM (top dose mostly 115 µM), usual class: inhibitors; also: nearly all actives have a fitted effect of over 65% in size
Target sequence (P08659 whole entry, looked up): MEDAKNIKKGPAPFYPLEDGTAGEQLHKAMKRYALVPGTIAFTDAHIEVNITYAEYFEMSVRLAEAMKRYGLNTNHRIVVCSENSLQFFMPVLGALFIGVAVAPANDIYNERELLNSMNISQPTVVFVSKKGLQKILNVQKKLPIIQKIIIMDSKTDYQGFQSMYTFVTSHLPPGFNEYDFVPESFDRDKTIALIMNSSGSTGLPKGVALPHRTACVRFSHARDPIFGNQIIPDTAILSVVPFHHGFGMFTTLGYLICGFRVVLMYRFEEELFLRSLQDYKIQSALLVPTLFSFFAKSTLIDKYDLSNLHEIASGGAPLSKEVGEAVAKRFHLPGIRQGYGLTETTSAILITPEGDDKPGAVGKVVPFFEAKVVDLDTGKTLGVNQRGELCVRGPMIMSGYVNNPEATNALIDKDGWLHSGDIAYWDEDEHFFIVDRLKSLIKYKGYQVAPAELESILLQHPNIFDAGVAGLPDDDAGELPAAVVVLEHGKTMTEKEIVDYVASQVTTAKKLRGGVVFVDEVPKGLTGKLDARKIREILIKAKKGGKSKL
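Cell-free enzyme assay, 10nM P. pyralis luciferase, luciferin and ATP each at 10uM. Inhibition profiled over a 6-point titration, read as luminescence.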
HEK cytotox – Cytotoxic Profiling in HEK 293 Cell Line of Diverse Libraries Using Quantitative High-Throughput Screening | HEK 293 viability, ATP luminescence (CellTiter-Glo), 48-72 h | Potency, µM (top dose mostly 115 µM), hits mostly inhibitors | 94,000 tested, 6.6% active | AID 1345083, 2018; also: nearly all actives have a fitted effect of over 60% in size
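CellTiter-Glo luminescence (cellular ATP) was read after 48 or 72 hr of compound exposure at 37 degree Celsius. Cells were HEK 293 plated at 250 cells/well.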
hNpr1 antagonist – Natriuretic polypeptide receptor (hNpr1) antagonism - Primary qHTS; Atrial natriuretic peptide receptor 1 (Homo sapiens), P16066; HEK293 hNpr1 GloSensor cGMP, ANP-stimulated luminescence; Potency, µM (highest dose often 46.3 µM), usual class: inhibitors; 76,000 tested, 1.6% active; calls by dose curve; also: nearly all actives have a fitted effect of over 60% in size
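HEK293 cells stably expressing human Npr1 and cGMP GloSensor pGS-40F, loaded 2 h with 2% GloSensor reagent, given compound 30 min at room temperature. Luminescence read before and 20 min after 0.1 nM hNppA.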
NIH3T3 tox – Cytotoxic Profiling in NIH 3T3 Cell Line of Diverse Libraries Using Quantitative High-Throughput Screening; Potency, µM (titrated, usually from 96.7 µM), actives largely listed as inhibitors; NIH 3T3 viability, CellTiter-Glo ATP luminescence, 48-72 h; 94,000 tested, 4.3% active; also: nearly all actives have a fitted effect of over 55% in size
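ATP-dependent luminescence (CellTiter-Glo) served as the viability signal for NIH 3T3 cells treated with compound for 48 or 72 hr at 37 °C.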
FLuc SDR no ATP – Firefly luciferase (FLuc-C-HiBiT) SDR gain of signal screen - without ATP; shares compounds with FLuc inh-1; Purified FLuc-C-HiBiT, Nano-Glo HiBiT luminescence, no ATP; Potency, µM (series often up to 32.7 µM), hits mostly activators; 1,300 tested, 7.8% active; AID 1963318, 2024; also: nearly all actives have a fitted effect of over 55% in size
FLuc SDR ATP – Firefly luciferase (FLuc-C-HiBiT) SDR gain of signal screen - plus ATP. shares compounds with FLuc inh-1. 1,300 tested, 8.7% active. purified FLuc-C-HiBiT + ATP, HiBiT complementation luminescence. AID 1963319, 2024. Potency, µM (titrated, usually from 32.7 µM), most hits filed as activators;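 also: signal reports ligand binding via conformational change of the enzyme rather than luciferase catalysis; nearly all actives have a fitted effect of over 55% in size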
FLuc inh-2 – Firefly luciferase (FLuc-C-HiBiT) enzymatic inhibition screen - Functional assay | shares compounds with FLuc inh-1 | purified FLuc-C-HiBiT enzyme, luciferin luminescence | Potency, µM (titrated, usually from 32.7 µM), actives largely listed as inhibitors | 1,300 tested, 42% active | AID 1963320, 2024; also: nearly all actives have a fitted effect of over 70% in size
Large screens that a line does not name were inactive (follow-up assays come after a bar, where shown). Unless noted, calls follow the shape of the dose curve; as a rule, active = well fitted curve in the direction sought with a large enough effect; inconclusive = small, poorly fitted or top-dose-only effect, or another doubt; inactive = no such curve, though single readings can be large; an effect the other way counts as inactive or inconclusive.

CC1CCC(NC(=O)c2noc(-c3ccccc3F)n2)CC1 (stereo unspecified)	FLuc inh-1 8.91µM | FLuc SDR no ATP inactive | FLuc SDR ATP inactive | FLuc inh-2 inconclusive
O=C(NCC1CC1)c1nc2c(o1)CCN(Cc1cccc(F)c1)CC2	HEK cytotox inconclusive, hNpr1 antagonist inconclusive, NIH3T3 tox inconclusive
CCOc1ccccc1CNC(=O)C1CCN(C(=O)c2ncn3c2COC(c2ccccc2)C3)CC1 (stereo unspecified)	FLuc inh-1 3.98µM | FLuc SDR no ATP inactive | FLuc SDR ATP 2.21µM | FLuc inh-2 3.13µM
CN1CCN(c2ccc(-c3cccc(NC(=O)C4CCCCC4)c3)nn2)CC1	FLuc inh-1 14µM, HEK cytotox inconclusive, NIH3T3 tox inconclusive | FLuc SDR no ATP inactive | FLuc SDR ATP inactive | FLuc inh-2 8.8µM
Cc1cc(C(F)(F)F)nn1CC(=O)NCC1Cn2cccc2C(=O)N1Cc1ccccc1 (stereo unspecified)	none
COc1ccc(-c2noc(Nc3cc(OC)cc(OC)c3)n2)cc1	FLuc inh-1 inconclusive, HEK cytotox inconclusive, NIH3T3 tox inconclusive
COCCNC(=O)[C@@H]1C[C@@H](c2ccc(F)cc2)N([S+](=O)([O-])c2ccccc2)C1	NIH3T3 tox inconclusive
Cc1ccc(-c2noc([C@@H]3C[C@H](NC(=O)Nc4ccc(Cl)cc4)CN3C)n2)cc1	none
Cc1ccc(C2=CC(c3ccccc3C)n3c(nc4ccccc43)N2)cc1 (stereo unspecified)	none (no result: FLuc inh-1, HEK cytotox, hNpr1 antagonist, NIH3T3 tox) | FLuc SDR no ATP inconclusive | FLuc SDR ATP inconclusive | FLuc inh-2 4.42µM
COCCOCC1(CNCc2cn(C)c3ccccc23)C[C@@H](O)[C@@H](O)C1 (stereo partly specified)	none
C[S+](=O)([O-])CCn1ncc2cc(OCc3cccc(-c4cccc(O)c4)c3)ccc21	FLuc inh-1 4µM, HEK cytotox 71µM, hNpr1 antagonist inconclusive, NIH3T3 tox inconclusive | FLuc SDR no ATP inactive | FLuc SDR ATP inactive | FLuc inh-2 inconclusive
CN(c1cc(=O)c2ccnc(-c3ccc(F)c(Cl)c3)c2o1)C1CCOCC1	NIH3T3 tox inconclusive
O=c1oc2ccc(F)cc2cc1-c1nc(-c2cccs2)no1	none (no result: FLuc inh-1, HEK cytotox, hNpr1 antagonist, NIH3T3 tox) | FLuc SDR no ATP inactive | FLuc SDR ATP inactive | FLuc inh-2 inconclusive
COc1ccc(OC)c(S(=O)(=O)N2CC(N3CC(C(=O)N4CCCC4)CC3=O)C2)c1 (stereo unspecified)	none (no result: FLuc inh-1, hNpr1 antagonist)
O=C(O)c1cccc(-c2noc(-c3ccc(F)cc3)n2)c1	none (no result: FLuc inh-1, HEK cytotox, hNpr1 antagonist, NIH3T3 tox) | FLuc SDR no ATP 5µM | FLuc SDR ATP 0.0056µM | FLuc inh-2 0.0044µM
CC(C)Cn1c(=O)c(C(=O)N2CCN(C(=O)c3ccc(F)cc3)CC2)nc2cccnc21	none (no result: FLuc inh-1, hNpr1 antagonist)
CC1CCCCN1c1ncnc2c1cnn2-c1ccccc1 (stereo unspecified)	none (no result: FLuc inh-1, HEK cytotox, hNpr1 antagonist, NIH3T3 tox) | FLuc SDR no ATP 11.1µM | FLuc SDR ATP inconclusive | FLuc inh-2 1.11µM
COc1ccc(CC(=O)N2CCC3(CC2)CC(=O)N(c2ccccc2)c2ccccc2O3)cc1	HEK cytotox inconclusive
CCOc1ccccc1NC(=O)Nc1cccc(-c2ccc(N3CCOCC3)nn2)c1	FLuc inh-1 2.8µM, HEK cytotox 25µM, NIH3T3 tox inconclusive | FLuc SDR no ATP inactive | FLuc SDR ATP inconclusive | FLuc inh-2 3.9µM
Cc1ccc(C2Cn3nnc(C(=O)N4CCC(C(=O)NCCN5CCCC5)CC4)c3CO2)cc1 (stereo unspecified)	FLuc inh-1 13µM | FLuc SDR no ATP inactive | FLuc SDR ATP inconclusive | FLuc inh-2 inconclusive
Cc1ccc(S(=O)(=O)N2CC[C@@H](CC(=O)O)[C@@H](CCN(CCN3CCOCC3)c3ccccc3)C2)cc1	none
CN1CC(=O)N(C2CCCNCC2)Cc2c1ncnc2N1CCC(N2CCCC2)CC1 (stereo unspecified)	none (no result: FLuc inh-1, hNpr1 antagonist)

Screens: PubChem, National Center for Advancing Translational Sciences (NCATS)
